# Assay results: PubChem BioAssay (EPA / NIEHS)
# Calls of active or inactive are those of the source. How the source made its calls: active means hit-call score of the fitted dose curve at least 0.9, where 1 is the maximum; inactive means score below 0.9.
# Read-out: Transforming growth factor beta 1 (TGFb1), TGFB1 (gene 7040)
# Test: BSK_KF3CT_TGFb1: BioMAP Diversity Plus: KF3CT Assay for Transforming growth factor beta 1 (TGFb1) Biomarker Activity (AID 2283072)
# Details: primary human keratinocytes with fibroblasts; actives raise or lower the signal
# Procedure: BSK_KF3CT is a cell-based, multiplexed-readout assay that uses keratinocytes and foreskin fibroblasts, a human skin primary cell co-culture, with measurements taken at 24 hours after chemical dosing in a 96-well plate.BSK_KF3CT_TGFb1 is an assay component measured in the BSK_KF3CT assay. It measures TGF-b1 antibody related to regulation of gene expression using ELISA technology.Data from the assay component BSK_KF3CT_TGFb1 was analyzed into 1 assay endpoint. This assay endpoint, BSK_KF3CT_TGFb1, was analyzed with bidirectional fitting relative to DMSO as the negative control and baseline of activity. Using a type of binding reporter, gain or loss-of-signal activity can be used to understand changes in the signaling as they relate to the gene TGFB1. Furthermore, this assay endpoint can be referred to as a primary readout, because this assay has produced multiple assay endpoints where this one serves a signaling function. To generalize the intended target to other relatable targets, this assay endpoint is annotated to the growth factor intended target family, where the subfamily is transforming growth factor beta.
# The levels of cell surface (or secreted, indicated by the prefix "s") biomarker endpoints were measured by ELISA. Overt cytotoxicity to cells in confluent adherent cultures (all systems other than the BT system) was assessed by measuring total protein levels using sulforhodamine B (SRB) staining in parallel cultures at the time of biomarker measurements, indicated as SRB endpoints. For proliferation assays for adherent cell types, individual cell types are cultured at sub-confluence and relative cell numbers quantified by SRB staining at time points optimized for each system (48 h: 3C and CASM3C systems; 72 h: BT and HDF3CGF systems; 96 h: SAg system). SRB was performed by staining cells with 0.1% SRB after fixation with 10% TCA and reading wells at 560 nm.Viability and proliferation of PBMC (T cells) was quantified by Alamar Blue reduction for the SAg and BT systems. For PBMC viability (referred to as PBMC Cytotoxicity within the assay endpoint names), cells were plated (75,000/well in a 96-well plate) and then chemical samples added for 1 h before addition of activators, SEB and TSST-1 (20 ng/mL final concentration each). Cells were incubated for 90 h. Then, Alamar Blue (20 uL/well) (Invitrogen, Cat DAL1100) was added for 6 h, and the plates were read with a fluorescence microplate reader at 546/580 nm (excitation/emission). For PBMC proliferation, cells were plated and activated as above but incubated for only 16 h prior to addition of Alamar Blue. Plates were read after 6 h.
Compound,outcome,AC50
CCOP(=S)(OCC)SCS(=O)(=O)C(C)(C)C,inactive,–
OC(Cc1ccccc1Cl)(Cn1cncn1)C1(Cl)CC1 (stereo not given),inactive,–
CC(C)(C)c1ccccc1O,inactive,–
CCOC(=O)CCN(SN(C)C(=O)Oc1cccc2c1OC(C)(C)C2)C(C)C,inactive,–
Cc1ccccc1OP(=O)(Oc1ccccc1C)Oc1ccccc1C,inactive,–
Cc1c([N+](=O)[O-])c(C)c([N+](=O)[O-])c(C(C)(C)C)c1[N+](=O)[O-],inactive,–
OC(Cc1ccccc1Cl)(Cn1[nH]cnc1=S)C1(Cl)CC1 (stereo not given),–,16.9 µM (active)
C=CC(Cl)CCl (stereo not given),–,0.189 µM (active)
Cc1cc(Cl)ccc1OC(C)C(=O)O (stereo not given),inactive,–
O=C(N[C@H]1CN2CCC1CC2)c1ccc2c(c1)OCCO2,inactive,–
CCCCCCCCCCCCc1cccc(S(=O)(=O)O)c1,–,25.3 µM (active)
O=S(=O)(c1ccc(Cl)cc1)c1cc(Cl)c(Cl)cc1Cl,–,5.16 µM (active)
CCOP(=O)(OCC)OC(=CCl)c1ccc(Cl)cc1Cl,–,27.1 µM (active)
[Cl][Sn]([c]1ccccc1)([c]1ccccc1)[c]1ccccc1,–,0.0622 µM (active)
O=C(CCl)NCO,inactive,–
CCC(C)(C#N)N=NC(C)(C#N)CC (stereo not given),inactive,–
C[C@]12CC[C@@H](O)C[C@@H]1CC[C@@H]1[C@@H]2CC[C@]2(C)C(=O)CC[C@@H]12,inactive,–
C#CCOC(=O)/C=C(C)/C=C/CC(C)CCCC(C)C (stereo not given),inactive,–
Cc1ccc2nc3sc(=O)sc3nc2c1,inactive,–
Clc1cccc(Cl)c1,inactive,–

Compound,outcome,AC50
Nc1ccc(N)cc1,inactive,–
Cc1ccccc1OP(=O)(Oc1ccccc1)Oc1ccccc1,–,0.016 µM (active)
CC(C)(COCC1CO1)COCC1CO1 (stereo not given),inactive,–
CC(C)=CC1C(C(=O)OCc2cccc(Oc3ccccc3)c2)C1(C)C (stereo not given),inactive,–
CCN(CC)C(=O)C(Cl)=C(C)OP(=O)(OC)OC,inactive,–
CCOP(=O)(OCC)SCCSCC,inactive,–
CCOP(=S)(OCC)OP(=S)(OCC)OCC,inactive,–
N#CCCC(Br)(C#N)CBr (stereo not given),–,11.3 µM (active)
CCCCCCCCCCCCN(C)C,inactive,–
Cc1cc(C)cc(C)c1,inactive,–
Cc1cc(Cl)ccc1N,inactive,–
CN(C)C(=S)S,inactive,–
CC(C)N(C(=O)CCl)c1ccccc1,–,20 µM (active)
Nc1c(Oc2ccccc2)cc(O)c2c1C(=O)c1ccccc1C2=O,inactive,–
Cc1ccc(OP(=O)(Oc2ccc(C)cc2C)Oc2ccc(C)cc2C)c(C)c1,inactive,–
Oc1c(Cl)cc(Cl)cc1Cl,inactive,–
Oc1c(Br)cc(Br)cc1Br,inactive,–
Oc1ccc(Cc2ccc(O)cc2)cc1,inactive,–
Oc1cccc(-c2ccccc2)c1,inactive,–
O=[N+]([O-])c1ccc(Nc2ccccc2)cc1,inactive,–
